The source of these data is PubChem BioAssay (Tox21).

Records with an inconclusive call do not appear. Active and inactive are the calls of the source. Unless noted, calls follow the shape of the dose curve; as a rule, active = well fitted curve in the direction sought with a large enough effect in the repeat runs; inconclusive = weak or mixed curves; inactive = no such curve, though single readings can be large; an effect the other way counts as inactive or inconclusive.

The nature of assay [1]: qHTS assay to identify small molecule antagonists of the glucocorticoid receptor (GR) signaling pathway - cell viability counter screen (AID 720693). Also: nearly all actives have a fitted effect of over 55% in size. In general terms: qHTS replaces the single test concentration by a dilution series.
Assay [2] is described as follows: qHTS assay for identifying genotoxic compounds that show differential cytotoxicity against isogenic chicken DT40 cell lines with known DNA damage response pathways - wild type cell line (AID 743012). Also: nearly all actives have a fitted effect of over 60% in size. Also: potency is read from the fitted curve at half-maximal effect. An outline of the steps: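 300 wt DT40 cells/well; cpd (DMSO) pintool-transferred after ~0.5 h at 37 C/5% CO2; 40 h incubation; CellTiter-Glo added, 30 min RT; luminescence read.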

Assay [3] in a line: qHTS assay for identifying genotoxic compounds that show differential cytotoxicity against isogenic chicken DT40 cell lines with known DNA damage response pathways - Rev3 mutant cell line (AID 743014). Also: nearly all actives have a fitted effect of over 55% in size. Also: potency is read from the fitted curve at half-maximal effect.
Assay [4] can be described thus: qHTS assay for identifying genotoxic compounds that show differential cytotoxicity against isogenic chicken DT40 cell lines with known DNA damage response pathways - Rad54/Ku70 mutant cell line (AID 743015). Also: nearly all actives have a fitted effect of over 60% in size. Also: potency is read from the fitted curve at half-maximal effect.
Assay [5] can be described thus: qHTS assay to identify small molecule antagonists of the androgen receptor (AR) signaling pathway - cell viability counter screen (AID 743033; also: nearly all actives have a fitted effect of over 45% in size).
The nature of assay [6]: qHTS assay to identify small molecule antagonists of the androgen receptor (AR) signaling pathway using the MDA cell line - cell viability counter screen (AID 743041; also: nearly all actives have a fitted effect of over 45% in size). A digest of the protocol: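 Viability read by CellTiter-Fluor fluorescence in the same wells as the antagonist screen, added after 15.5 h of a 16 h, 37C exposure. Human breast carcinoma MDA-kb2 AR-luc cells, compounds co-dosed with agonist R1881.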

The nature of assay [7]: qHTS assay to identify small molecule antagonists of the thyroid receptor (TR) signaling pathway (AID 743065). Also: nearly all actives have a fitted effect of over 55% in size. Also: potency is read from the fitted curve at half-maximal effect. An outline of the steps: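 Antagonism measured as loss of luciferase signal in GH3 cells stably carrying a TRE-luciferase reporter, co-treated with compound and T3 (1 nM final) for 23.5 h at 37 C. Viability was read in the same well by CellTiter-Fluor.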
For assay [8], the system named is thyroid hormone receptor (rat, GH3 cells). As to the kind of experiment: qHTS assay to identify small molecule agonists of the thyroid receptor (TR) signaling pathway (AID 743066; calls by dose curve).
A short description of assay [9]: qHTS assay to identify small molecule antagonists of the estrogen receptor alpha (ER-alpha) signaling pathway - cell viability counter screen (AID 743074; calls by dose curve;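 also: HEK293 cells carrying ER-alpha-UAS-bla reporter stimulated with 17beta-estradiol; nearly all actives have a fitted effect of over 45% in size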).
Assay [10] can be described thus: qHTS assay to identify small molecule antagonists of the estrogen receptor alpha (ER-alpha) signaling pathway using the BG1 cell line - cell viability counter screen (AID 743081).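 Also: compound given together with 17beta-estradiol as the ER stimulus; series mostly up to about 70 µM; nearly all actives have a fitted effect of over 45% in size.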
The target in another assay is Aromatase (Homo sapiens) (UniProt P11511). As to the kind of experiment: qHTS assay to identify aromatase inhibitors (AID 743083). Also: nearly all actives have a fitted effect of over 55% in size. Also: potency is read from the fitted curve at half-maximal effect.
Sequence of Aromatase (Homo sapiens) (P11511 whole entry, looked up): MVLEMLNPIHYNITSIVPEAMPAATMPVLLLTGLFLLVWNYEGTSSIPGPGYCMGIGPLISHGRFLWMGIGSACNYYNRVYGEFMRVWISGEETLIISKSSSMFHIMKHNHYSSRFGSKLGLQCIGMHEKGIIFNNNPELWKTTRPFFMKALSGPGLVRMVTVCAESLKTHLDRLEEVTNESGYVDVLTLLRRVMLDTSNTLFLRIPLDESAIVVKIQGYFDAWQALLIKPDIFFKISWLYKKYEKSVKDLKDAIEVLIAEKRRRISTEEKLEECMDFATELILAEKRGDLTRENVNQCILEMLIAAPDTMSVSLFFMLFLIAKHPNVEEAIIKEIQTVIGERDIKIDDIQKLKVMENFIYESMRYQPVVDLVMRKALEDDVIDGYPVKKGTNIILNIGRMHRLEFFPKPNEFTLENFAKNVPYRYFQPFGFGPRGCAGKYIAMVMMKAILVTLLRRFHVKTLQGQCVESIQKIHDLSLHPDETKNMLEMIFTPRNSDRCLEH
In assay [11] the target is Androgen receptor (Homo sapiens) (UniProt P10275). In words: qHTS assay to identify small molecule antagonists of the androgen receptor (AR) signaling pathway (AID 743035; active = well fitted inhibition curve with a large enough effect in the signal ratio in the repeat runs, not every such curve was filed as active; the % refers to the signal ratio). An outline of the steps: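 In this cell-based reporter screen, compounds were tested in concentration series against R1881-activated HEK293 cells expressing beta-lactamase under UAS control; after 16 h at 37C, FRET substrate was added and fluorescence read 2 h later.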
Sequence of Androgen receptor (Homo sapiens) (P10275 whole entry, looked up): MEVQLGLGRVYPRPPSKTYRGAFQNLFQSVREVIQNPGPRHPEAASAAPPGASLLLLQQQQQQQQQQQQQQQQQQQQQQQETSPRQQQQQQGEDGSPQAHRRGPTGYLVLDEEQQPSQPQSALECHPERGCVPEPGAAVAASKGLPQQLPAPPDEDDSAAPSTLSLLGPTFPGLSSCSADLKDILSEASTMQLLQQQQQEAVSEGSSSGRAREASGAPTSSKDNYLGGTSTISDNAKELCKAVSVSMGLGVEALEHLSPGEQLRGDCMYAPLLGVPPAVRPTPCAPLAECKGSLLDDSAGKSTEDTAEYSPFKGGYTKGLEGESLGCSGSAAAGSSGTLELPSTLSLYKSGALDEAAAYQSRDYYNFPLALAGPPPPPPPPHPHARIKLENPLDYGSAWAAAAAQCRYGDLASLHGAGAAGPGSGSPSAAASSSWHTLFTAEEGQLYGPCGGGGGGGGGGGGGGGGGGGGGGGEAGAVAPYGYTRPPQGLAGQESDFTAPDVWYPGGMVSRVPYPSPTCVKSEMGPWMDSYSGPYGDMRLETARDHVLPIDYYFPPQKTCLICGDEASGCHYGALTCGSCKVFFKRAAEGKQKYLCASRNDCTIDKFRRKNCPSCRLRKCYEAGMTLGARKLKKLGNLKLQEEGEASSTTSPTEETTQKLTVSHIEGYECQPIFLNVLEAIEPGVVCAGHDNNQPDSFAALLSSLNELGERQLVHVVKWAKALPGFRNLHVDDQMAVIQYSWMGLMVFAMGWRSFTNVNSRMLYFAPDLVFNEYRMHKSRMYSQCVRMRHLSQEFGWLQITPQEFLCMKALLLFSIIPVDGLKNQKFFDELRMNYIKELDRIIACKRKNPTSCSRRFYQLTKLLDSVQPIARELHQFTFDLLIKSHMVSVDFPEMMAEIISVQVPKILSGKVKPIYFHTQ

The target is the same in assay [12]. In words: qHTS assay to identify small molecule agonists of the androgen receptor (AR) signaling pathway using the MDA cell line (AID 743040; also: nearly all actives have a fitted effect of over 20% in size). A digest of the protocol:
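Luciferase agonist assay: 16 h compound exposure at 37C without CO2 in MDA-kb2 AR-luc cells, whose MMTV promoter responds to both AR and GR. Luminescence measured after 30 min room-temperature incubation with ONE-Glo.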

The target is the same in assay [13]. In words: qHTS assay to identify small molecule antagonists of the androgen receptor (AR) signaling pathway using the MDA cell line (AID 743042; also: nearly all actives have a fitted effect of over 55% in size). An outline of the steps: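 Antagonist mode: compounds plus R1881 agonist added to MDA-kb2 AR-luc cells, incubated 16 h at 37C. Luciferase reporter luminescence quantified, with multiplexed CellTiter-Fluor readout for cell viability.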

Assay [14] can be described thus: qHTS assay to identify small molecule antagonists of the thyroid receptor (TR) signaling pathway - cell viability counter screen (AID 743064). Also: nearly all actives have a fitted effect of over 50% in size. Also: potency is read from the fitted curve at half-maximal effect. An outline of the steps: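 Viability of T3-stimulated (1 nM final) GH3.TRE-Luc cells is measured by CellTiter-Fluor fluorescence after 23.5 h compound exposure at 37 °C plus 30 min reagent incubation.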
For assay [15], the target named is Estrogen receptor (Homo sapiens) (UniProt P03372). In words: qHTS assay to identify small molecule agonists of the estrogen receptor alpha (ER-alpha) signaling pathway (AID 743075; calls by dose curve;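 also: HEK293 GripTite cells with ER-alpha and UAS-driven beta-lactamase reporter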).
Sequence of Estrogen receptor (Homo sapiens) (P03372 whole entry, looked up): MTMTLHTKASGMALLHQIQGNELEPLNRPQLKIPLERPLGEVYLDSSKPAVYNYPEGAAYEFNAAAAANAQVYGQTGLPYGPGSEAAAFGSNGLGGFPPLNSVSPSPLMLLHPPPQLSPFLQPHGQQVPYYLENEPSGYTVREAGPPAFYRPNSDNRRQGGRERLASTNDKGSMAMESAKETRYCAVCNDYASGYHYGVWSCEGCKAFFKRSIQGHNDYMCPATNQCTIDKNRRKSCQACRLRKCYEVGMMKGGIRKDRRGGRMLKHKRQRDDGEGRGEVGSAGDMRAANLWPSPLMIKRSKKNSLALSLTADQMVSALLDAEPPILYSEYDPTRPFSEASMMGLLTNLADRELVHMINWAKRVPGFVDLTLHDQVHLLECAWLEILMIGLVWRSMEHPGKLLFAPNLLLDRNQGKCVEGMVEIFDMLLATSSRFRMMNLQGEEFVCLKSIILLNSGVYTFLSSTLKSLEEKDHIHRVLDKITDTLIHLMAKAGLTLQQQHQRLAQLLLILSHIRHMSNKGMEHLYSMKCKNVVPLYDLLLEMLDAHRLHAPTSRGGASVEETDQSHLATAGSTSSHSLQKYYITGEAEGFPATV
Assay [16] shares this target. As to the kind of experiment: qHTS assay to identify small molecule agonists of the estrogen receptor alpha (ER-alpha) signaling pathway using the BG1 cell line (AID 743079). Also: nearly all actives have a fitted effect of over 20% in size. Also: potency is read from the fitted curve at half-maximal effect.
A short description of assay [17]: qHTS assay to identify small molecule antagonists of the estrogen receptor alpha (ER-alpha) signaling pathway using the BG1 cell line (AID 743080; calls by dose curve;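 also: BG1 cells stimulated with 17beta-estradiol alongside compound; series mostly up to about 70 µM; nearly all actives have a fitted effect of over 25% in size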). A digest of the protocol:
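BG1Luc4E2, endogenous ER-alpha, 4xERE-luc; 5 d charcoal-stripped FBS, phenol red free; 24 h plating; cpd + 17beta-estradiol 21.5 h, 37 C/5% CO2; CellTiter-Fluor viability 30 min, then ONE-Glo luciferase 30 min RT.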

The target of assay [18] is Androgen receptor (Homo sapiens) (UniProt P10275). In words: qHTS assay to identify small molecule agonists of the androgen receptor (AR) signaling pathway (AID 743036; active = well fitted activation curve with a large enough effect in the signal ratio in the repeat runs, with a control signal flat, not every such curve was filed as active; the % refers to the signal ratio). An outline of the steps: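 Screening used 2,000 AR-bla HEK293 cells per well, treated 16 h at 37C with test compounds in DMSO alongside positive and DMSO-only controls; beta-lactamase activity was then read by LiveBLAzer B/G FRET fluorescence after 2 h at room temperature.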

Assay [19] addresses Estrogen receptor (Homo sapiens) (UniProt P03372). In words: qHTS assay to identify small molecule antagonists of the estrogen receptor alpha (ER-alpha) signaling pathway (AID 743069; active = well fitted curve in the direction sought with a large enough effect in the signal ratio in the repeat runs, not every such curve was filed as active; the % refers to the signal ratio). An outline of the steps:
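Antagonist mode: compounds in DMSO were co-added with 17beta-estradiol to ER-alpha-bla HEK293 cells (2% charcoal-stripped serum) and left 18 h at 37C. Reporter inhibition was measured as FRET fluorescence after 2 h LiveBLAzer substrate at room temperature.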

Consider `O=C(O)/C=C/c1cnc[nH]1`, for which the Potency result in assay [1], in assay [2], in assay [3], in [4], in assay [5] and in assay [6] was “inactive” in each case. The Potency entry (in [7]; in assay [8]; in [10]; with Aromatase (Homo sapiens)) was “inactive” throughout. For the same compound, the compound was called inactive in assay [9].
Regarding `O=C(O)Cc1sc(-c2ccccc2)nc1-c1ccc(Cl)cc1`, the Potency result in assay [1], in [2], in [3], in [5], in assay [11] and in assay [12] was “inactive” in each case. Also, the Potency entry in assay [6], in assay [13], in assay [14], in [8], in assay [15] and in assay [16] was “inactive” each time. The Potency entry (in assay [17]; in assay [10]; in the assay with Aromatase (Homo sapiens)) was “inactive” each time. Also, the result in [9] was inactive.
With `NC1CCN(c2nc3c(cc2F)c(=O)c(C(=O)O)cn3-c2ccc(F)cc2F)C1` (stereo not drawn), the Potency entry in assay [1], in assay [6], in assay [14], in [8], in [15] and in assay [16] was “inactive” each time. The Potency result in the assay with Aromatase (Homo sapiens) was “inactive”. The Potency in [2] was 10.6 µM (active); in assay [3], 13.3 µM (active); in assay [4], 18.8 µM (active). For the same compound, the result in [9] was inactive.
For `C1CCC2OC2C1` (stereo not drawn), the Potency result in [1], in assay [2], in [3], in [5], in assay [11] and in assay [12] was “inactive” in each case. Also, the Potency result in assay [6], in assay [13], in assay [14], in assay [7], in [8] and in assay [19] was “inactive” throughout. For the same compound, the Potency result (in assay [15]; in assay [17]; in assay [10]; in the assay with Aromatase (Homo sapiens)) was “inactive” each time. Besides, the call in [18] and in assay [9] was inactive.
`CC(C)NCC(O)COc1ccc(CC(N)=O)cc1` (stereo not drawn): the Potency entry in assay [1], in [2], in [3], in [5], in assay [6] and in [14] was “inactive” in each case. The Potency entry in assay [7], in assay [8], in assay [19], in assay [15], in assay [16] and in assay [17] was “inactive” in each case. In addition, the Potency result in assay [10] was “inactive”. The compound was classed as inactive in [9].
As for `CCOC(=O)[C@H](CCc1ccccc1)N[C@H]1CCc2ccccc2N(CC(=O)O)C1=O`, the Potency entry in [1], in assay [6] and in assay [10] was “inactive” throughout. Also, the Potency is 11.9 µM (active) in assay [2]; 23.7 µM (active) in assay [3]; 21.1 µM (active) in assay [4]; 5.31 µM (active) in [14]; 8.41 µM (active) in assay [7]; 15 µM (active) in the assay with Aromatase (Homo sapiens). Besides, the compound was called inactive in assay [9].
Regarding `CNS(=O)(=O)Cc1ccc2[nH]cc(CCN(C)C)c2c1`, the Potency entry in assay [1], in assay [2], in [3], in [4], in assay [6] and in assay [14] was “inactive” throughout. Besides, the Potency entry (in [7]; in [8]; in [10]; in the assay with Aromatase (Homo sapiens)) was “inactive” each time. Moreover, the outcome in assay [9] was inactive.
On to `NC(N)=N/N=C/c1c(Cl)cccc1Cl`, for which the Potency entry in assay [1], in assay [12], in [8], in [15], in [16] and in assay [17] was “inactive” each time. Also, the Potency result in the assay with Aromatase (Homo sapiens) is “inactive”. Also, the Potency in assay [2] was 11.9 µM (active); in [3], 23.7 µM (active); in [4] it was 21.1 µM (active); in assay [14] it was 23.7 µM (active); in assay [7] it was 23.7 µM (active). Also, the outcome in assay [9] was inactive.
Take `O=C(NS(=O)(=O)/C=C/c1cccs1)c1ccc(F)cc1Br`: the Potency result in assay [1], in assay [2], in assay [3], in [5], in [12] and in assay [6] was “inactive” in each case. The Potency entry (in assay [13]; in assay [14]; in [7]; in [8]; in [10]; with Aromatase (Homo sapiens)) was “inactive” throughout. Besides, the compound was called inactive in assay [18] and in [9]. Further, in assay [16], the Potency was 68.6 µM (active).
For the compound `C=CC(C)(CCC=C(C)C)OC(=O)c1ccccc1` (stereo not drawn), the Potency entry in assay [1], in assay [2], in [5], in [6], in assay [8] and in assay [10] was “inactive” in each case. For the same compound, the Potency in assay [3] was 24.3 µM (active); in [4] it was 27.3 µM (active). In assay [9], the compound was called inactive.
With `COCCOCCOCCOCCOC`, the Potency entry in assay [1], in [2], in assay [3], in assay [5], in assay [11] and in assay [12] was “inactive” in each case. Moreover, the Potency result in [6], in assay [13], in [14], in [7], in assay [8] and in [19] was “inactive” each time. Also, the Potency entry (in [15]; in assay [16]; in assay [17]; in [10]; with Aromatase (Homo sapiens)) was “inactive” in each case. The compound was classed as inactive in assay [9].
In the case of `O=C(Cl)c1ccc([N+](=O)[O-])cc1`, the Potency entry in assay [1], in [2], in assay [3], in assay [5], in [11] and in [6] was “inactive” throughout. In addition, the Potency result in [13], in assay [14], in assay [7], in assay [8], in assay [19] and in [15] was “inactive” in each case. For the same compound, the Potency result (in assay [16]; in assay [17]; in assay [10]; with Aromatase (Homo sapiens)) was “inactive” throughout. In addition, the compound was called inactive in assay [9].
